Data reported in PubChem BioAssay AID588445 (Southern Research Specialized Biocontainment Screening …, 2011).
Inconclusive results are not listed. Activity calls are given as the source filed them. How the calls were made is not given here.

assay: Vero cell viability loss – purified and synthesized compounds, set 6, cytotoxicity control for M. tuberculosis inhibitor project, dose response (AID 588445); settings: cytotoxicity counter-screen; series mostly up to 100 µM; viability: at the top concentration

SMILES	viability
COc1ccc(N2CCN(C(=O)c3ccc(CNc4c(N5CCOCC5)c(=O)c4=O)cc3)CC2)cc1	96.4% (inactive)
CC1CC(C)CN(C(=O)C2CCC(CNc3c(N4CCCCC4)c(=O)c3=O)CC2)C1 (stereo unspecified)	94.1% [at 30 µM] (inactive)
CCOC(=O)CSc1ncnc2c1cnn2-c1ccc(C)cc1C	93.2% (inactive)
COC(=O)CSc1ncnc2c1cnn2-c1ccc(C)cc1C	98.7% (inactive)
CCOC(=O)CSc1ncnc2c1cnn2-c1ccccc1	91.5% (inactive)
CC(C)OC(=O)CSc1ncnc2c1cnn2-c1ccccc1	91.6% (inactive)
